# Measured values as given in ChEMBL document CHEMBL3988442, “University of Dundee, Small-Polar-MMV Screening Library” (2021).
# Out of some 66,000 compounds screened, about 960 (1.5%) showed an effect of 50% or more. Only a selection was taken, and strong results are over-represented in it overall.
# System: Trypanosoma brucei
# Assay: Trypanosoma brucei 72 hour study
# Format: functional, organism-based
# Design: scale not given: in the data most compounds retested in dose-response had high values
smiles,measurement,setting,value
NCC(CO)Cc1cccc(OC(F)(F)F)c1 (stereo not drawn),Percent Effect,"30 µM, 30.03 µM",97.23%
NCC(CO)Cc1ccc(OC(F)(F)F)cc1 (stereo not drawn),Percent Effect,"30 µM, 30.03 µM",-40.47%
CNC(=O)NCC(CO)Cc1cccc(OC(F)(F)F)c1 (stereo not drawn),Percent Effect,"30 µM, 30.03 µM",-27.06%
CN1CCN(C(=O)c2n[nH]c3c2CN(C2CCOCC2)CC3)CC1.O=C(O)C(F)(F)F.O=C(O)C(F)(F)F.O=C(O)C(F)(F)F,Percent Effect,"30.3 µM, […]",-12.86%
Cc1cnn(C2CCCN(C(=O)c3cc4nc(C)ccc4o3)C2)c1 (stereo not drawn),Percent Effect,"30.3 µM, […]",0.9394%
CCN1CC2(CC1=O)CN(Cc1ccc(C)o1)CCN(C(=O)C(C)C)C2.O=C(O)C(F)(F)F (stereo not drawn),Percent Effect,"30 µM, 30.03 µM",-2.917%
COCCN1CCN(Cc2c(C3CCNCC3)[nH]c3ncccc23)CC1.Cl,Percent Effect,"30.3 µM, […]",1.283%
Cc1noc(C)c1C(=O)NCc1ccc(N2CCC(C)CC2)nc1,Percent Effect,10 µM,-31.9%
same,Percent Effect,"30.3 µM, […]",4.367%
COc1cccc(CCC(=O)N2CCC[C@@H](N)[C@@H]2c2ccccc2F)c1.Cl,Percent Effect,"30.3 µM, […]",35.53%
COc1ccc(CC(=O)N2CCC[C@@H](N)[C@@H]2c2ccccc2F)cc1.Cl,Percent Effect,"30.3 µM, […]",4.872%
N[C@@H]1CCCN(C(=O)Cc2c[nH]c3ccccc23)[C@H]1c1ccccc1F,Percent Effect,"30.3 µM, […]",82.48%
Cc1cc(C(=O)N2CCC3(CC2)C(=O)N(C)CCN3CC2CC2)c(C)o1.O=C(O)C(F)(F)F,Percent Effect,"30.3 µM, […]",5.817%
COCCN1C(=O)[C@]2(CC[C@@H]3CN(Cc4ccccc4F)C[C@@H]32)N=C1C.O=C(O)C(F)(F)F,Percent Effect,"30.3 µM, […]",-70.3%
COCc1nn(C(C)C)c2c1CCN(Cc1ccccn1)C2.O=C(O)C(F)(F)F.O=C(O)C(F)(F)F,Percent Effect,"30 µM, 30.03 µM",-4.66%
CCS(=O)(=O)N1CCC2(CN(c3ccsc3)C(=O)CN2C)C1.O=C(O)C(F)(F)F (stereo not drawn),Percent Effect,"30 µM, 30.03 µM",-22.46%
Cc1csc(Nc2cc(C3CCCCN3C)nc(C)n2)n1 (stereo not drawn),Percent Effect,"30 µM, 30.03 µM",67.05%
Cc1nc(Nc2nncs2)cc(C2CCCN2C)n1 (stereo not drawn),Percent Effect,"30.3 µM, […]",-36.12%
CNCC(=O)N1CC(c2cc(Nc3nc(C)cs3)nc(C)n2)C1.Cl,Percent Effect,"30.3 µM, […]",20.55%
Cc1nc(Nc2nnc(C)s2)cc(C2CCCN2C)n1 (stereo not drawn),Percent Effect,"30 µM, 30.03 µM",-13.78%
Cc1nc(Nc2nccs2)cc(C2CN(C(C)C)C2)n1,Percent Effect,"30.3 µM, […]",5.847%
Cc1csc(Nc2cc(C3CN(C(C)C)C3)nc(C)n2)n1,Percent Effect,"30.3 µM, […]",84.55%
Cc1cccc(CN2C[C@@H]3COC[C@]3(CNC(=O)c3cccn3C)C2)n1.O=C(O)C(F)(F)F.O=C(O)C(F)(F)F,Percent Effect,"30 µM, 30.03 µM",12.67%
O=C(O)C(F)(F)F.O=C(O)C(F)(F)F.c1cncc(OCc2noc3c2CN(Cc2cccs2)CC3)c1,Percent Effect,"30 µM, 30.03 µM",-9.325%
Cc1ccc(CN2CC[C@H]3[C@@H]2CCC(=O)N3CCN2CCCC2)s1.O=C(O)C(F)(F)F.O=C(O)C(F)(F)F,Percent Effect,"30 µM, 30.03 µM",11.06%
O=C(O)C(F)(F)F.O=C(c1cnc2ccccc2c1)N1CCC2(CCN2c2ncccn2)C1 (stereo not drawn),Percent Effect,"30 µM, 30.03 µM",-41.44%
CN1CCCC(c2cncc(-c3cccc(C(F)(F)F)c3)n2)C1 (stereo not drawn),Percent Effect,"30.3 µM, […]",45.17%
CN1CCCC(c2cccc(-c3cccc(C(F)(F)F)c3)n2)C1 (stereo not drawn),Percent Effect,"30.3 µM, […]",71.49%
CN1CCCC(c2cccc(-c3cccc(F)c3)n2)C1 (stereo not drawn),Percent Effect,"30.3 µM, […]",6.457%
CN(C)C(=O)Cn1c2c(ccc1=O)CCN(Cc1cnn(C)c1)CC2.O=C(O)C(F)(F)F,Percent Effect,"30.3 µM, […]",-19.86%
O=C(NCc1ccco1)[C@H]1CC[C@@H]2[C@@H](CCN2c2ncc(F)cn2)O1.O=C(O)C(F)(F)F,Percent Effect,"30 µM, 30.03 µM",-7.643%
Cc1ccc(N(C)S(=O)(=O)c2cc(C(=O)O)cs2)cc1,Percent Effect,"30.3 µM, […]",-13.08%
Cl.NC(=O)C(c1ccc(F)cc1)N1CCN(CCO)CC1 (stereo not drawn),Percent Effect,"30 µM, 30.03 µM",-19.82%
COc1nccnc1-c1cc(NC2CCNCC2)nc2[nH]ccc12,Percent Effect,"30 µM, 30.03 µM",-21.13%
Nc1ccnc(-c2cc(NC3CCNCC3)nc3[nH]ccc23)c1,Percent Effect,"30.3 µM, […]",98.23%
FC(F)(F)c1ccc(-c2cc(NC3CCNCC3)nc3[nH]ccc23)nc1,Percent Effect,"30.3 µM, […]",-0.8147%
CN(C)CCN1CCC2(CCN(C(=O)c3ccc(F)cc3)CC2)C1=O.O=C(O)C(F)(F)F,Percent Effect,"30.3 µM, […]",-18.87%
CS(=O)(=O)NCc1cnc2n1CCN(Cc1ccoc1)CC2.O=C(O)C(F)(F)F,Percent Effect,"30 µM, 30.03 µM",-17.96%
Cn1cccc1CNCc1nnc2n1CCCC2C(F)(F)F (stereo not drawn),Percent Effect,"30.3 µM, […]",-4.039%
CC(C)(C)c1cn2c(n1)C(CNCc1cnn3ccccc13)CCC2 (stereo not drawn),Percent Effect,"30.3 µM, […]",100%
CC(C)(C)c1ncc(CNCC2CCCn3ccnc32)s1 (stereo not drawn),Percent Effect,"30.3 µM, […]",9.708%
Cc1nc(C)c(CNCC2CCCn3ccnc32)s1 (stereo not drawn),Percent Effect,"30.3 µM, […]",-1.913%
Cn1cccc1CNCC1CCCn2cc(C(C)(C)C)nc21 (stereo not drawn),Percent Effect,"30.3 µM, […]",99.88%
Cc1cn2c(n1)C(CNCc1cnn3ccccc13)CCC2 (stereo not drawn),Percent Effect,"30.3 µM, […]",-7.399%
Cc1ccc(CNCC2CCCn3ccnc32)s1 (stereo not drawn),Percent Effect,"30.3 µM, […]",6.823%
Cc1cn2c(n1)C(CNCc1cccc3c1OCO3)CCC2 (stereo not drawn),Percent Effect,"30.3 µM, […]",8.746%
CC(C)(C)c1cn2c(n1)C(CNCc1ccccn1)CCC2 (stereo not drawn),Percent Effect,"30.3 µM, […]",52.9%
O=C(O)C(F)(F)F.O=C(c1cccc(Cl)c1)N1CC[C@H]2[C@H]1CCN2CC1CCOCC1,Percent Effect,"30 µM, 30.03 µM",13.39%
Cc1noc(C)c1CN1CCC2(CCN(Cc3cccc(F)c3)CC2)C1.O=C(O)C(F)(F)F.O=C(O)C(F)(F)F,Percent Effect,"30.3 µM, […]",-58.32%
Cc1ccc(CN(CCCn2ccnc2)Cc2cnn(C)c2)s1.O=C(O)CC(O)(CC(=O)O)C(=O)O,Percent Effect,"30.3 µM, […]",-61.1%
CNc1ncc2c(n1)CN(C1CC(C)(C)NC(C)(C)C1)C2=O,Percent Effect,"30.3 µM, […]",8.017%
CCn1nc(C)c2nc(C)nc(NCCc3ccccc3)c21,Percent Effect,"30.3 µM, […]",92.15%
CCn1nc(C)c2nc(C)nc(NCCCn3cccn3)c21,Percent Effect,"30.3 µM, […]",-1.841%
CCCc1nc(NCCCO)c2c(n1)c(C)nn2CC,Percent Effect,"30 µM, 30.03 µM",38.76%
CCCc1nc(NCCCn2cccn2)c2c(n1)c(C)nn2CC,Percent Effect,"30.3 µM, […]",10.65%
CCCc1nc(NCCc2ccccc2)c2c(n1)c(C)nn2CC,Percent Effect,"30.3 µM, […]",99.68%
Cc1nn(C)c2c(=O)n(C(C)C)c(NCCc3ccccc3)nc12,Percent Effect,"30.3 µM, […]",4.366%
CCn1c(NCc2ccccc2)nc2c(C)nn(C)c2c1=O,Percent Effect,"30.3 µM, […]",-7.911%
CCn1nc(C)c2nc(C(C)C)nc(NCCc3ccc(O)cc3)c21,Percent Effect,"30.3 µM, […]",39.22%
CCn1nc(C)c2nc(C)nc(NC3CCCC3)c21,Percent Effect,"30 µM, 30.03 µM",-3.661%
CCn1nc(C)c2nc(C)nc(NCCc3ccc(C)cc3)c21,Percent Effect,"30.3 µM, […]",100.2%
CCCn1c(NCCc2ccccc2)nc2c(C)nn(C)c2c1=O,Percent Effect,"30.3 µM, […]",99.9%
CCc1nc(NCCCn2cccn2)c2c(n1)c(C)nn2CC,Percent Effect,"30.3 µM, […]",-16.86%
